High-throughput results from PubChem.
Only some compounds are listed: those with a hit (about 3.4% of all), similar ones and a draw of the others.
IMPase Li inh: IMPase inhibition in cells with lithium potentiation | CHO-M1 cells, IP1 TR-FRET (IP-One), carbachol + lithium | Potency, µM (series often up to 59.4 µM), actives largely listed as inhibitors | hit rate 0.35% among 210,000 | AID 1457;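 also: IP1 builds up when IMPase is blocked and the TR-FRET signal falls; nearly all actives have a fitted effect of over 50% in size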
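CHO cells stably expressing M1 receptor (2000/well, cultured 16–30 h) treated 30 min at 37C with compound plus low lithium. Cytosolic IP1 by TR-FRET (665/620 ratio and 620 channel) after 10 min lysis; AC50 by Hill fit.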
IMPase inh: cell-permeable inhibitors of inositol monophosphatase (IMPase); 120,000 tested, under 10 active; inhibition (IP1 accumulation), % at 46.1 µM; CHO-M1 cells, IP1 accumulation, HTRF TR-FRET ratio; active = well fitted curve in the direction sought with a large enough effect in the signal ratio, not every such curve was filed as active; inconclusive = small, poorly fitted or top-dose-only effect, or a change in a side signal; inactive = no such curve, though single readings can be large or run the other way; the % refers to the signal ratio;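 also: cells stimulated with carbachol in lithium chloride buffer; higher means more IMPase inhibition seen as more IP1 and lower FRET ratio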
Target sequence (P97697 whole entry, looked up): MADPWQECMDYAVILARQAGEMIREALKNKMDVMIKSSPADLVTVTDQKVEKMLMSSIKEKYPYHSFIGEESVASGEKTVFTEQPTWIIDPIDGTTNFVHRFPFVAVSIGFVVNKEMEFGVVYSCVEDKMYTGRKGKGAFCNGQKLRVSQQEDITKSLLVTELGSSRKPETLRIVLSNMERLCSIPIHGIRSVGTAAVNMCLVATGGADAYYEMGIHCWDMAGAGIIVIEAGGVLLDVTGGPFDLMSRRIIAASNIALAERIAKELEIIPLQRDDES
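Elevated IP1 in lysates lowers TR-FRET signal (665/620 ratio and 620 channel reported). Cells were CHO-M1, given carbachol (50 uM as added) plus 50mM LiCl, pH 7.4, 30 min, 37C; compounds titrated up to 46 uM; AC50 by Hill equation.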
PNC inhibitor: perinucleolar compartment assembly inhibition; PC3M PTB-GFP, PNC prevalence imaging, 16 h; stronger effect = lower value; activity change (PNC), negative = inhibition, % at 10 µM; hit rate 3.1% among 140,000; AID 2417;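 active = readout at or below -70, meaning at least 70% loss of cells showing the perinucleolar compartment, a nuclear body marking cancer cells; inconclusive = readout between -30 and a set limit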
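Compounds are pinned in duplicate onto adhered PC3M cells stably expressing GFP-tagged PTB and incubated 16 h at 37 C. Cells are then fixed, nuclei stained with Hoechst, and PNC-positive cells counted.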
NPSR antagonist: antagonists of human neuropeptide S receptor cAMP signaling | Q6W5P4 | CHO-NPSR cells, cAMP TR-FRET, antagonist mode | Potency, µM (doses to about 38.3 µM), actives largely listed as inhibitors | hit rate 1% among 220,000 | AID 1461; also: nearly all actives have a fitted effect of over 50% in size
Target sequence (Q6W5P4 whole entry, looked up): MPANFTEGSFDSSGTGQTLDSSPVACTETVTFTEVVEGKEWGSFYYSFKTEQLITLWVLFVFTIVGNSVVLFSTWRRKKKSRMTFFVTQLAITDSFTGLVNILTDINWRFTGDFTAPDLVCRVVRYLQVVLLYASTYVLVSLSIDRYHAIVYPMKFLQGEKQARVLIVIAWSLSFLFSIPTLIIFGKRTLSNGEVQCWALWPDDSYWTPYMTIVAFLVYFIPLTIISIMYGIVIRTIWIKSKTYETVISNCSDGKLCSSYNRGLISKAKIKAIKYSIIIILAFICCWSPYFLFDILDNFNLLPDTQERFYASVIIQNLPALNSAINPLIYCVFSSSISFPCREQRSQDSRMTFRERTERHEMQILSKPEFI
HTT ATP protect: protects HTT-Q103 PC12 cells, measured by ATP; AID 1471; PC12 HTT-Q103 induced, cytoprotection, ATP luminescence, 40 h; Potency, µM (series often up to 56.4 µM), actives largely listed as activators; hit rate 0.14% among 230,000; also: nearly all actives have a fitted effect of over 45% in size
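Cells were plated at 1500 per well in phenol red-free DMEM with 5% equine and 5% calf serum. Tebufenozide (100 nM final) and compounds were added, then ATPlite reagent, and luminescence was read.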
HttQ103 aggreg: mutant huntingtin aggregation inhibition; PC12 HttQ103-GFP aggregates, Acumen cytometry, 40 h; hit rate 1.1% among 220,000; Potency, µM (top dose mostly 46.1 µM), most hits filed as inhibitors; also: nearly all actives have a fitted effect of over 60% in size
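Steps: seed 1500 PC12 HTTQ103-GFP cells/well; add tebufenozide, 100 nM final; add compound titration; add ATPLite reagent; quantify GFP aggregates by laser scanning cytometry.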
Each line names hits and unclear results; the compound was inactive in the other large screens. Unless noted, calls follow the shape of the dose curve; as a rule, active = well fitted curve in the direction sought with a large enough effect; inconclusive = small, poorly fitted or top-dose-only effect, or another doubt; inactive = no such curve, though single readings can be large; an effect the other way counts as inactive or inconclusive.

COC(=O)CSc1nc2nc(C)cc(C)n2n1	PNC inhibitor -85
CC(=O)c1ccc(N/N=C(/C(N)=O)C2=NC(C)(C)Cc3ccccc32)cc1	PNC inhibitor inconclusive, HttQ103 aggreg 11µM (no result: IMPase inh)
Cc1sc2ncnc(NCC3COc4ccccc4O3)c2c1C (stereo not drawn)	HttQ103 aggreg inconclusive
CC1=NN(c2ccccc2)C(=O)C1C(=O)c1ccccc1 (stereo not drawn)	HttQ103 aggreg inconclusive
CCOC(=O)CSc1nnc(-c2ccccc2NC(=O)c2ccccc2)o1	IMPase Li inh 11µM, PNC inhibitor inconclusive
CC(=O)N(Cc1ccc(F)cc1)C1=C(NCCc2ccccc2)C(=O)c2ccccc2C1=O	NPSR antagonist inconclusive, HttQ103 aggreg 7.1µM
COc1ccc(S(=O)(=O)N(C(=O)c2ccco2)c2cc3sc(=O)oc3c3ccccc23)cc1	PNC inhibitor inconclusive (no result: IMPase inh)
CSc1ccc2c(c1)N(CCC1CCCCN1C)c1ccccc1S2 (stereo not drawn)	PNC inhibitor -115, NPSR antagonist 13µM, HTT ATP protect inconclusive, HttQ103 aggreg inconclusive (no result: IMPase inh)
Cc1sc2ncn(CCn3cnc4sc(C)c(C)c4c3=O)c(=O)c2c1C	HttQ103 aggreg 0.45µM
CC(NC(=O)c1ccc(F)cc1)C(c1cccs1)N1CCN(C)CC1 (stereo not drawn)	PNC inhibitor -116
C=CCc1cccc(/C=N/NC(=O)CCC(=O)Nc2ccc(F)cc2)c1O	HttQ103 aggreg inconclusive (no result: IMPase inh)
Cc1ccc(C2=NN(S(C)(=O)=O)C(c3cccs3)C2)cc1 (stereo not drawn)	none
CCOC(=O)c1c(C)[nH]c(C)c1C(=O)CSc1nc2ccccc2c(=O)n1-c1ccc(Cl)cc1	PNC inhibitor inconclusive, HttQ103 aggreg 20µM (no result: IMPase inh, HTT ATP protect)
COC(=O)[C@H](Cc1ccccc1)NC(=O)O[C@@H]1C(=O)c2cc(OC)ccc2O[C@H]1c1cccc(OC)c1	none (no result: IMPase inh, PNC inhibitor, NPSR antagonist, HttQ103 aggreg)
COc1ccccc1OCCNC(=O)Cc1ccc(Cl)c(Cl)c1	none (no result: IMPase inh, PNC inhibitor)
CC(=O)Nc1nc(C)c(-c2csc(Nc3cccc([N+](=O)[O-])c3)n2)s1	none
CCCCS(=O)(=O)N1CCc2nc(-c3ccc(OC)cc3C)c3c(c2C1)CO[C@@H](c1ccccc1)C3	none (no result: IMPase inh, PNC inhibitor, NPSR antagonist, HttQ103 aggreg)
CCSc1nnc(NC(=O)c2ccc(S(=O)(=O)N(C)C)cc2)s1	none (no result: IMPase inh, PNC inhibitor, HTT ATP protect)
COc1ccc(-n2nc(C(=O)NCc3ccco3)c3c4ccccc4n(C)c3c2=O)cc1	IMPase Li inh inconclusive (no result: IMPase inh, HTT ATP protect)
CCCCN1C(=O)Nc2ccccc2S1=O (stereo not drawn)	PNC inhibitor -87 (no result: IMPase inh, HTT ATP protect)
Cc1cc(C)n(-c2nc(N(c3ccccc3)c3ccccc3)nc(-n3nc(C)cc3C)n2)n1	PNC inhibitor -100.0, NPSR antagonist 12.6µM
CC(=O)Nc1cc(OC(C)=O)c2nonc2c1OC(C)=O	NPSR antagonist inconclusive, HttQ103 aggreg 7.1µM
Cc1cc(Cl)ccc1NC(=S)NCCC(c1ccccc1)c1ccccc1	PNC inhibitor -86, HttQ103 aggreg inconclusive
CCN(C(=O)COC(=O)c1ccccc1SCC(=O)NC1CCCCCCC1)C1CCS(=O)(=O)C1 (stereo not drawn)	PNC inhibitor -112 (no result: IMPase inh)
c1ccc2c(c1)OCC(c1csc3ncnc(N4CCOCC4)c13)O2 (stereo not drawn)	HttQ103 aggreg 12.6µM
COc1cc(/C=N/NC(=O)c2ccc3nc[nH]c3c2)cc(OC)c1OC	none (no result: IMPase Li inh, IMPase inh, PNC inhibitor)
CC1CC2(NC(=O)NC2=O)C(C)CN1C (stereo not drawn)	PNC inhibitor inconclusive
COc1cccc(-c2cc(C(=O)Nc3nc4ccccc4s3)c3ccccc3n2)c1	PNC inhibitor -115
Cn1c(N)c(C(=O)COC(=O)COc2ccc3ccccc3c2)c(=O)n(C)c1=O	none (no result: IMPase inh, PNC inhibitor)
CC(=O)N(Cc1ccc(F)cc1)c1cccc(C)c1C	none (no result: IMPase inh, PNC inhibitor)
CCC(Sc1nc(-c2ccccc2)c(C#N)c(=O)[nH]1)C(=O)Nc1nnc(C)s1 (stereo not drawn)	IMPase Li inh 3.2µM, IMPase inh inconclusive, PNC inhibitor inconclusive
CCOP(=O)(OCC)c1nc(-c2ccccc2)oc1NCc1ccccc1	PNC inhibitor inconclusive (no result: IMPase inh)
COc1ccc(/C=C2/N=C3CCCCCN3C2=O)cc1	none (no result: IMPase inh, PNC inhibitor)
CN(C)CCNc1nc2c(c(=O)[nH]c(=O)n2C)n1CC(O)COc1ccc(Cl)cc1 (stereo not drawn)	none
CCCCCC(=O)c1ccc(O)cc1O	HttQ103 aggreg 0.14µM (no result: IMPase inh, PNC inhibitor)
CCn1c(SCC(=O)Nc2ccc(NC(=O)c3ccco3)c(OC)c2)nc2ccccc2c1=O	IMPase Li inh 13µM
C=CCc1cccc(/C=N/NC(=O)C(C)Nc2cccc(C)c2)c1O (stereo not drawn)	HttQ103 aggreg 11µM (no result: IMPase inh, PNC inhibitor)
COc1cc(/C=C2\C(=O)ON=C2c2ccccc2)cc(Cl)c1O	NPSR antagonist 7.9µM (no result: IMPase inh, PNC inhibitor, HTT ATP protect)
Cc1ccccc1C=Nc1ccccc1C(N)=O	PNC inhibitor -86, HttQ103 aggreg inconclusive (no result: IMPase inh)
CCOC(=O)N1CCN(C(=O)c2cc(COc3ccc4ncccc4c3)on2)CC1	none (no result: IMPase inh, PNC inhibitor)
Cc1cc(C)nc(NS(=O)(=O)c2ccc(NC(=O)Cc3ccccc3)cc2)n1	none (no result: IMPase inh, PNC inhibitor)
Cc1cc(C)n2nc(SCN3C(=O)c4ccccc4C3=O)nc2n1	IMPase Li inh 13µM
CCn1c(=O)n(CCOC)c(=O)c2c3c(sc21)CCCC3	HttQ103 aggreg inconclusive
COC(=O)C/C=C/C(C)C(OC)c1ccccc1Br (stereo not drawn)	none (no result: IMPase Li inh, IMPase inh, PNC inhibitor, NPSR antagonist, HttQ103 aggreg)
CC(=O)OC[C@@]1(O)C[C@@]23CC[C@@H]4c5ccoc5CC[C@@]4(C)[C@@H]2CCC1C3	HTT ATP protect inconclusive (no result: IMPase inh, PNC inhibitor, NPSR antagonist, HttQ103 aggreg)
Cn1c(=O)cc(SCC(=O)NCC2CCCO2)c2ccc(Cl)cc21 (stereo not drawn)	IMPase Li inh inconclusive, NPSR antagonist 10µM
Cc1nc([N+](=O)[O-])c(NCCO)n1Cc1ccccc1	none (no result: IMPase inh, PNC inhibitor)
